Results on nine compounds are retold here after PubChem BioAssay (Tox21).

The nature of assay [1]: Nuclear factor erythroid 2-related factor 2/antioxidant responsive element (Nrf2/ARE) small molecule agonists: qHTS cell viability counter screen in human keratinocytes (AID 1919968; active = well fitted curve in the direction sought with a large enough effect in the repeat runs; an effect the other way counts as inactive or inconclusive; also: nearly all actives have a fitted effect of over 55% in size). Put shortly: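 KeratinoSens cells (HaCaT keratinocytes stably carrying an ARE-luciferase reporter) were seeded at 1,500 cells/well and rested 5 h at 37 C/5% CO2. They were then exposed to compounds in DMSO for 23 h. Viability was read by CellTiter-Fluor fluorescence after 1 h.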

Assay [2] can be described thus: Nuclear factor erythroid 2-related factor 2/antioxidant responsive element (Nrf2/ARE) small molecule agonists: luciferase reporter gene qHTS assay in human keratinocytes (AID 1919969; also: nearly all actives have a fitted effect of over 35% in size; also: potency is read from the fitted curve at half-maximal effect). (In a reporter assay the amount or activity of a reporter protein is the signal.)
Assay [3] concerns the target Gonadotropin-releasing hormone receptor (Homo sapiens) (UniProt P30968). Put plainly: Human gonadotropin-releasing hormone receptor (GnRHR) small molecule agonists, calcium flux assay in GnRHR-HEK293 cells (AID 1920063). Also: nearly all actives have a fitted effect of over 35% in size. In outline: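 HEK293 cells stably expressing human GnRHR were plated 18 h at 37 °C, loaded with calcium dye 1 h at 37 °C, then given compound in agonist mode; fluorescence (Ex/Em 480/540) read kinetically for 3 min at 1 s intervals.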
For orientation: A change in cytosolic calcium serves as a functional read-out for many receptors and channels.

For assay [4], the target named is KiSS-1 receptor (Homo sapiens) (UniProt Q969F8). Nature of the assay: Human kisspeptin (KISS1R) small molecule agonists, calcium flux assay in KISS1R-HEK293 cells (AID 1920064; active = well fitted curve in the direction sought with a large enough effect in the repeat runs; an effect the other way counts as inactive or inconclusive). In outline:
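HEK293 cells stably expressing human KISS1R were plated 18 h at 37 °C, loaded with calcium dye for 1 h at 37 °C, then given compound by pin tool. Fluorescence (Ex/Em 480/540) was read kinetically for 3 min.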

A short description of assay [5]: G protein-coupled receptor (GPCR) small molecule agonists, calcium flux assay: HEK293 wild type cell line counter screen (AID 1920065). In outline:
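Cells were plated and cultured 18 h at 37 C/5% CO2, then loaded with calcium dye for 1 h at 37 C. Compounds in DMSO were pin-transferred in agonist mode, and fluorescence (Ex/Em 480/540) was read kinetically for 3 min at 1 s intervals.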

Assay [6] in a line: p53 small molecule agonists, cell-based qHTS assay with human liver microsomes: qHTS cell viability counter screen (AID 1963579). Also: nearly all actives have a fitted effect of over 45% in size. In outline: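 Metabolic activation used human liver microsomes and NADPH, both 0.5 mg/mL final, over 16 hours at 37 C on p53RE-bla cells (4,000/well). Cytotoxicity measured by CellTiter-Glo luminescence, 30 min at room temperature.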
(In general: In qHTS, concentration-response curves come from the screen itself.)

Assay [7] is described as follows: p53 small molecule agonists, cell-based qHTS assay with rat liver microsomes: qHTS cell viability counter screen (AID 1963580). Also: nearly all actives have a fitted effect of over 45% in size. In outline:
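In HCT-116 cells carrying a p53 response element-bla reporter, compounds were metabolically activated in situ by rat liver microsomes with NADPH over 16 h. Cell ATP content then served as the cytotoxicity measure.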

Assay [8] can be described thus: p53 small molecule agonists, cell-based qHTS assay: qHTS cell viability counter screen (AID 1963581). Also: nearly all actives have a fitted effect of over 45% in size. In outline: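 p53RE-bla HCT-116 cells were exposed to compounds for 16 h at 37 C; after the beta-lactamase FRET read in the same wells, CellTiter-Glo was added and luminescence (intracellular ATP) read after 30 min at room temperature.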
The target of assay [9] is 5-hydroxytryptamine receptor 2A (Homo sapiens) (UniProt P28223). Nature of the assay: 5-hydroxytryptamine receptor 2A (HTR2A) small molecule agonists, cell-based qHTS assay (AID 1963587). Also: nearly all actives have a fitted effect of over 30% in size. Put shortly:
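HTR2A-CHO cells, plated 18 h at 37 C/5% CO2, dye-loaded 1 h at 37 C; compounds in DMSO added by pin tool (agonist mode). Intracellular calcium flux read as kinetic fluorescence on FDSS over 2 min at 1 s intervals.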

Assay [10] has as its target Muscarinic acetylcholine receptor M1 (Homo sapiens) (UniProt P11229). Put plainly: Cholinergic receptor muscarinic 1 (CHRM1) small molecule antagonists, cell-based qHTS assay (AID 1963588). Also: nearly all actives have a fitted effect of over 40% in size. In outline: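 CHRM1-CHO calcium-flux assay, antagonist mode. Cells were seeded 18 h, dye-loaded 1 h at 37 C and given compound for 5 min at RT, then acetylcholine was added at 50nM. FDSS fluorescence was read 3 min; 15 concentrations, three runs.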

Assay [11] shares this target. Nature of the assay: Cholinergic receptor muscarinic 1 (CHRM1) small molecule agonists, cell-based qHTS assay (AID 1963589). Also: nearly all actives have a fitted effect of over 35% in size. In outline:
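CHO cells stably expressing human CHRM1, seeded 18 h at 37 C/5% CO2, dye-loaded 1 h at 37 C, then given compound in agonist mode; intracellular calcium fluorescence read kinetically at 1 s intervals. Fifteen concentrations, three independent runs.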

The nature of assay [12]: cAMP Responsive Elements (CRE) small molecule agonists, cell-based qHTS assay (AID 1963590). In outline:
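CRE-bla HEK 293T cells in DMEM with 10% dialyzed FBS, NEAA, pyruvate and 25 mM HEPES were plated 18 h at 37 C/5% CO2, then exposed to compounds in DMSO for 3 h before LiveBLAzer B/G FRET substrate addition.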

A short description of assay [13]: cAMP Responsive Elements (CRE) small molecule antagonists, cell-based qHTS assay (AID 1963591; active = well fitted inhibition curve with a large enough effect in the signal ratio in the repeat runs, not every such curve was filed as active; the % refers to the signal ratio). Put shortly:
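CRE-bla HEK293T cells were plated 18 h at 37 °C/5% CO2, pinned with compound in DMSO, then stimulated with NKH477 at 0.25 uM final for 3 h. LiveBLAzer B/G FRET substrate was added and plates incubated 2 h at room temperature.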

The target in assay [14] is D(2) dopamine receptor (Homo sapiens) (UniProt P14416). Nature of the assay: Dopamine D2 receptor (DRD2) small molecule agonists, cell-based qHTS assay (AID 1963594). Also: nearly all actives have a fitted effect of over 35% in size. Put shortly: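 HEK293 cells stably expressing DRD2 were cultured 24 h at 37 C, then given Ro20-1724 (0.1 mM final) and compounds for 10 min at room temperature. NKH477 (200nM) was then added for 30 min. cAMP was read by HTRF.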

The target is the same in assay [15]. Put plainly: Dopamine D2 receptor (DRD2) small molecule antagonists, cell-based qHTS assay (AID 1963595; active = well fitted inhibition curve with a large enough effect in the signal ratio in the repeat runs, with a control signal flat; the % refers to the signal ratio). In outline: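 In this cell-based antagonist screen, compounds act for 10 min at room temperature before a 30 min challenge with 12 nM quinpirole and 200 nM NKH477. cAMP is quantified by HTRF competition in DRD2-HEK293 cells containing 0.1 mM Ro20-1724.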

Assay [16] concerns the target Beta-2 adrenergic receptor (Homo sapiens) (UniProt P07550). Put plainly: Adrenergic beta2 receptor (ADRB2) small molecule agonists, cell-based qHTS assay (AID 1963593).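 Also: CHO cells stably overexpressing human ADRB2.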 Put shortly:
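CHO cells stably over-expressing ADRB2 were plated overnight at 37C, then dosed with compounds plus a stimulation mix containing 100uM IBMX and 25uM Ro-20-1724 for 0.5hr at room temperature. cAMP was measured by HTRF competition, 1hr.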

For assay [17] the target is unchanged. Put plainly: Adrenergic beta2 receptor (ADRB2) small molecule antagonists, cell-based qHTS assay (AID 1963592). Also: series mostly up to about 92 µM; nearly all actives have a fitted effect of over 50% in size. Put shortly: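 Cells (CHO, stable ADRB2 overexpression) incubated 18-20hr at 37C; compounds added from DMSO; agonist mix (1nM isoproterenol, 100uM IBMX, 25uM Ro-20-1724) added; 0.5hr RT; d2-cAMP and anti-cAMP-cryptate added; 1hr RT; 665/615 nm read.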

SMILES strings stand for the structures. Values without a mark were called inactive. Records with an inconclusive call do not appear. Active and inactive are the calls of the source. Unless noted, calls follow the shape of the full dose curve.
% is scaled to controls: 0 for no effect and ±100 for the full control effect.

Muscarinic acetylcholine receptor M1 (Homo sapiens), sequence (P11229 whole entry, looked up): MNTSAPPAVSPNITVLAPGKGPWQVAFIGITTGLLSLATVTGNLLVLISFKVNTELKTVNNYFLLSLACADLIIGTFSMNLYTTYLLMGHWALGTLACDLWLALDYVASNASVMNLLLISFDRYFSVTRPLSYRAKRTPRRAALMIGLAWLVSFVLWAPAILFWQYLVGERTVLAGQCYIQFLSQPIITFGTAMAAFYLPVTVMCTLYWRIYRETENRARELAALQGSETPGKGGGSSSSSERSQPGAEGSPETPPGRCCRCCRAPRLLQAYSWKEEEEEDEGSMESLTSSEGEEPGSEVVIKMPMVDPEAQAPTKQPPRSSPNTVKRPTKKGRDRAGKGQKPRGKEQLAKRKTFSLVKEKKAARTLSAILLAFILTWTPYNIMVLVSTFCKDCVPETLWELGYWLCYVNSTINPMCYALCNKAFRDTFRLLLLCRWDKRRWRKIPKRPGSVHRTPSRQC
D(2) dopamine receptor (Homo sapiens), sequence (P14416 whole entry, looked up): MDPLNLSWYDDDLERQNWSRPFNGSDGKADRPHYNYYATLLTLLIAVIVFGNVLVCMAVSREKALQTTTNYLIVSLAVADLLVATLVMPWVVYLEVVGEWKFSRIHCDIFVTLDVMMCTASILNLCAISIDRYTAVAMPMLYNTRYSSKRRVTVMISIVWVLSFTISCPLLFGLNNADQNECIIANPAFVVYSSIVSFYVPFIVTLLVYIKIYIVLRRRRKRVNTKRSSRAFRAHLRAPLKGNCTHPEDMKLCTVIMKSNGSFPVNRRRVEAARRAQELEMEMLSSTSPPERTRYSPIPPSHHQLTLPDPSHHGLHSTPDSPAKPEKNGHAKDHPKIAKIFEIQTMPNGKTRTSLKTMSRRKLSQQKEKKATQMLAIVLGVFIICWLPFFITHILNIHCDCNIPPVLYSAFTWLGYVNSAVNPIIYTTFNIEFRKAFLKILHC
Gonadotropin-releasing hormone receptor (Homo sapiens), sequence (P30968 whole entry, looked up): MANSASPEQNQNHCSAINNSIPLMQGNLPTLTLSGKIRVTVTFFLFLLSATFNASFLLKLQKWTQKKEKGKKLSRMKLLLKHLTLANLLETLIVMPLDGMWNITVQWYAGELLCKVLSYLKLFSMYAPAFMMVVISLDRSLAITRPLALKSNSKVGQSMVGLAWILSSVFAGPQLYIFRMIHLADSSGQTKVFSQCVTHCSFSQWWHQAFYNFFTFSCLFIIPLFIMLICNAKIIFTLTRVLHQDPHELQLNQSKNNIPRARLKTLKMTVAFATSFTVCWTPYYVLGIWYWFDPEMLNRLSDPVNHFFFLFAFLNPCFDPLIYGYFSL
KiSS-1 receptor (Homo sapiens), sequence (Q969F8 whole entry, looked up): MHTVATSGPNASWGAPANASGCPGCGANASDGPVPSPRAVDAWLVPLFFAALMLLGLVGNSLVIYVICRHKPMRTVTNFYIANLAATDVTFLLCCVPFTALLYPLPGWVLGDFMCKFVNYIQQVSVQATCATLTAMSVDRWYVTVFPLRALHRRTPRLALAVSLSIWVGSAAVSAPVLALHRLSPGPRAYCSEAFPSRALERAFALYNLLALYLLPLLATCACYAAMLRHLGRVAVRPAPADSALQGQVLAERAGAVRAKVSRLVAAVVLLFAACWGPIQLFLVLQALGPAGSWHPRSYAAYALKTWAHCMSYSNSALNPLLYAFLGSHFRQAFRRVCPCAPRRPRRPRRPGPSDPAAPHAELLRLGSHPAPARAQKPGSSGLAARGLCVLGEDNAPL
5-hydroxytryptamine receptor 2A (Homo sapiens), sequence (P28223 whole entry, looked up): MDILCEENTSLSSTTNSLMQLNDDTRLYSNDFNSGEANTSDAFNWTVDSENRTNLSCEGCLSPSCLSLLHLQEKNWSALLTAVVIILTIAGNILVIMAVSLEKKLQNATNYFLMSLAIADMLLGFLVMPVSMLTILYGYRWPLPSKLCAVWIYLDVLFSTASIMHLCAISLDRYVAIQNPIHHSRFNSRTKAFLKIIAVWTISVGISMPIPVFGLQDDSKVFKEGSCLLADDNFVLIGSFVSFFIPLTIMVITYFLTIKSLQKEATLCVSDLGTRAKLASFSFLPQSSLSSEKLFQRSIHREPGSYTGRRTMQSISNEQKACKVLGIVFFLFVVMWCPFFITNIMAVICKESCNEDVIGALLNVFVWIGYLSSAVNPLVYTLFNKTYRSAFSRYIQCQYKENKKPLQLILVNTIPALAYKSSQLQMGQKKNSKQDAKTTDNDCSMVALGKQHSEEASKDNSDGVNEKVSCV
Beta-2 adrenergic receptor (Homo sapiens), sequence (P07550 whole entry, looked up): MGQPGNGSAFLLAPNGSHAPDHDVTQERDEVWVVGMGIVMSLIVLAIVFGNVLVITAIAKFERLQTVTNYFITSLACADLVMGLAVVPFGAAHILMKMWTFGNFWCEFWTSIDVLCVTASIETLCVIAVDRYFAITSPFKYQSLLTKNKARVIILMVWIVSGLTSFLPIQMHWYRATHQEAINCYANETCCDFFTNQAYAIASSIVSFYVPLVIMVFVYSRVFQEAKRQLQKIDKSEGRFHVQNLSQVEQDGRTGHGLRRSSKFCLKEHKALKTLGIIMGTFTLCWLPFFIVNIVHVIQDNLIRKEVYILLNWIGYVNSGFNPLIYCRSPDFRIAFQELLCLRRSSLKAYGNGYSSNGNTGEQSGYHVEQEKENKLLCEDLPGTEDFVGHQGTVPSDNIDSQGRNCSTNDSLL

In the case of `Clc1nc2ccccc2nc1Cl`, the Potency result in assay [1], in [3], in assay [4], in assay [5], in assay [6] and in assay [7] was “inactive” in each case. Moreover, the Potency result in assay [8], in [9], in assay [10], in assay [11], in assay [12] and in assay [13] was “inactive” each time. The Potency entry in [14] and in [15] was “inactive” each time. Further, in [2], the Potency was 55.1 µM (active).

With `C=Cc1ccc(C=C)cc1`, the Potency entry in [1], in assay [2], in assay [3], in assay [4], in assay [5] and in assay [6] was “inactive” each time. Moreover, the Potency entry in assay [7], in assay [8], in [9], in [10], in assay [11] and in assay [12] was “inactive” each time. Besides, the Potency result in [13], in assay [14] and in [15] was “inactive” each time.

On to `O=C(O)/C=C/c1ccc(O)c(O)c1`, for which the Potency entry in assay [1], in assay [2], in assay [3], in [4], in [5] and in [6] was “inactive” each time. In addition, the Potency result in assay [7], in assay [8], in [9], in [11], in assay [12] and in [13] was “inactive” in each case. Further, the Potency entry in assay [16], in assay [14] and in assay [15] was “inactive” each time.

For the compound `CCOc1ccc2nc(S(N)(=O)=O)sc2c1`, the Potency entry in assay [1], in assay [3], in assay [4], in [5], in assay [6] and in assay [7] was “inactive” throughout. In addition, the Potency result in assay [8], in [9], in assay [10], in assay [12], in assay [13] and in assay [17] was “inactive” in each case. For the same compound, the Potency entry in [16] and in [15] was “inactive” throughout. Moreover, the Potency in [2] is 6.68 µM (active).

With `CC(=O)SCc1ccco1`, the Potency entry in assay [1], in assay [2], in assay [3], in assay [4], in [5] and in assay [6] was “inactive” each time. Besides, the Potency result in assay [7], in assay [8], in [9], in [11], in assay [13] and in assay [17] was “inactive” in each case. Besides, the Potency entry in assay [15] is “inactive”.

For `O=C(O)CN(CCOCCOCCN(CC(=O)O)CC(=O)O)CC(=O)O`, the activity change, negative = cytotoxicity is -7.96% [at 0.349 µM] in [1], 0.622% [at 0.249 µM] in assay [6], -3.51% [at 0.249 µM] in assay [7] and -15.2% [at 0.249 µM] in assay [8]. In addition, the activity, positive = activation in assay [2] was -0.157% [at 0.349 µM]. In assay [3], the activity change was 0.537% [at 0.217 µM, stronger effect = higher value]. Also, the activation was -1.47% [at 0.29 µM] in assay [4]; -0.598% [at 0.217 µM] in [5]; -0.693% [at 0.292 µM] in assay [9]; -0.0666% [at 0.29 µM] in [11]; -1.26% [at 0.349 µM] in assay [12]; 0.525% [at 0.349 µM] in assay [16]. Further, the activity, negative = inhibition in assay [10] is -20.9% [at 0.232 µM]. Further, the activity change, negative = inhibition is 0.383% [at 0.349 µM] in [13], 0.881% [at 0.349 µM] in assay [17] and -1.35% [at 0.348 µM] in assay [15].

For the compound `CCC(C)OC(C)CC` (stereo not drawn), the Potency result in assay [1], in [2], in assay [3], in assay [4], in [5] and in [6] was “inactive” in each case. In addition, the Potency result in [7], in assay [8], in assay [9], in [10], in [11] and in assay [12] was “inactive” each time. Also, the Potency result in assay [13], in assay [17], in assay [16] and in assay [14] was “inactive” each time.

Consider `Cn1c(NCCN(CCO)CCCc2ccc([N+](=O)[O-])cc2)cc(=O)n(C)c1=O`, for which the Potency result in [1], in [2], in [3], in assay [4], in assay [5] and in [6] was “inactive” each time. Besides, the Potency entry in [7], in assay [8], in [10], in assay [11], in [12] and in [13] was “inactive” each time. In addition, the Potency result in assay [17], in assay [16], in assay [14] and in [15] was “inactive” each time.

In the case of `CN1C(CSCC(F)(F)F)Nc2cc(Cl)c(S(N)(=O)=O)cc2S1(=O)=O` (stereo not drawn), the Potency entry in assay [1], in assay [2], in [3], in assay [4], in assay [5] and in assay [6] was “inactive” each time. For the same compound, the Potency result in assay [7], in assay [8], in assay [9], in [10], in assay [11] and in assay [12] was “inactive” throughout. The Potency entry in assay [13], in assay [17], in assay [16], in assay [14] and in assay [15] was “inactive” each time.
